Reference: publication PMC7862700, “An all-to-all approach to the identification of sequence-specific readers for epigenetic DNA modifications on cytosine”

Experiments:
Assay in all cases: DAPPL (digital affinity profiling via proximity ligation, sequencing); 10 mM Tris-HCl pH 7.5, 50 mM NaCl, 1 mM DTT, 4% glycerol, room temperature, 30 min; GST-TFs on glutathione beads, 16-mer random dsDNA library, 0.1% formaldehyde crosslink after washing; high values mean tight binding
Conditions in all cases: protein: recombinant; tags: N-terminal GST; dsDNA, one strand shown
ERF = target: T1, ERF (Homo sapiens, UniProt P50548 1-548)
T1 sequence: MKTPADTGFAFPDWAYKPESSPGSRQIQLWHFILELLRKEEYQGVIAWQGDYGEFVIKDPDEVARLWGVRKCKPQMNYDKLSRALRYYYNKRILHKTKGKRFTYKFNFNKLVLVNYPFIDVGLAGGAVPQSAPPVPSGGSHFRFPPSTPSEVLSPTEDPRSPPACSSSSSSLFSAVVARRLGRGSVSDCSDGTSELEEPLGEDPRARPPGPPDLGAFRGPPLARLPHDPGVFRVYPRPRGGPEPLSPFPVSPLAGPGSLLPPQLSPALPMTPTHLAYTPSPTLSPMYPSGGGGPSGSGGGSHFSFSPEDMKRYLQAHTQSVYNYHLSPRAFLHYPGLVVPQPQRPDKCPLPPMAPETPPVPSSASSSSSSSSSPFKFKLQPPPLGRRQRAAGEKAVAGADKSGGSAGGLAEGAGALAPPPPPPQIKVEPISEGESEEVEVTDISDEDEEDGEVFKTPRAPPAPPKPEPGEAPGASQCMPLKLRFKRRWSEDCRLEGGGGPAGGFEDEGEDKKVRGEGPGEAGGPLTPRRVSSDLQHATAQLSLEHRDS
In short: (§1)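 GST fusions of human transcription factors were expressed in yeast and captured with glutathione beads. Once given DNA barcodes and pooled alongside a tag-only sample, they were incubated for 30 min at room temperature with 200 nmole of a random double-stranded 16-mer DNA library in Tris/NaCl/DTT/glycerol buffer, then washed, crosslinked (0.1% formaldehyde), proximity-ligated, PCR-amplified and sequenced on an Illumina NextSeq500. The binding signal of each hexamer is its read frequency for a factor divided by its frequency for the tag-only sample.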

ETV3L = target: T2, ETV3L (Homo sapiens, UniProt Q6ZN32 1-361)
T2 sequence: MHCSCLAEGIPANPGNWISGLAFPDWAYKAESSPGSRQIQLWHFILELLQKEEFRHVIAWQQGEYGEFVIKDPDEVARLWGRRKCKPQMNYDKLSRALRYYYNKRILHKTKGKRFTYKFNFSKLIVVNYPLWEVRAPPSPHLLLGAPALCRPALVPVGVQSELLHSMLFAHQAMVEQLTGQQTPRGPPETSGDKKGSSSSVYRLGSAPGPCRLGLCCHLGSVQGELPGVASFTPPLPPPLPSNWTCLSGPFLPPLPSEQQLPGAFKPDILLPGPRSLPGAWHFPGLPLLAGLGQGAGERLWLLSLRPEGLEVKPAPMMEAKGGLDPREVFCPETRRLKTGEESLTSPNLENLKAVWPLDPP
In short: as §1

ETS2 = target: T3, ETS2 (Homo sapiens, UniProt P15036 1-469)
T3 sequence: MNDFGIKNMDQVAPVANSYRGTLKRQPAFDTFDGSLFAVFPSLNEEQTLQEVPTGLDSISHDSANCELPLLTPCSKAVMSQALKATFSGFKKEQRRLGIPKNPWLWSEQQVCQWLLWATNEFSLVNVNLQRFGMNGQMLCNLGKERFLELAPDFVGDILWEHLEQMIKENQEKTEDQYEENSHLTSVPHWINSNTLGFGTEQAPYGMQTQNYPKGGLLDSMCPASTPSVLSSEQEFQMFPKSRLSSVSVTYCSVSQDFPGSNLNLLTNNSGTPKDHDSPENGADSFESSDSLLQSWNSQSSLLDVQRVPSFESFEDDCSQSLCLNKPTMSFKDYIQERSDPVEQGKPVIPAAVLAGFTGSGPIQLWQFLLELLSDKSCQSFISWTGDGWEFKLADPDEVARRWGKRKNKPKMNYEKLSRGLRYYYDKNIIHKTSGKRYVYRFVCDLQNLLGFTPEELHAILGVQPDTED
In short: as §1

SPDEF = target: T4, SPDEF (Homo sapiens, UniProt O95238 1-335)
T4 sequence: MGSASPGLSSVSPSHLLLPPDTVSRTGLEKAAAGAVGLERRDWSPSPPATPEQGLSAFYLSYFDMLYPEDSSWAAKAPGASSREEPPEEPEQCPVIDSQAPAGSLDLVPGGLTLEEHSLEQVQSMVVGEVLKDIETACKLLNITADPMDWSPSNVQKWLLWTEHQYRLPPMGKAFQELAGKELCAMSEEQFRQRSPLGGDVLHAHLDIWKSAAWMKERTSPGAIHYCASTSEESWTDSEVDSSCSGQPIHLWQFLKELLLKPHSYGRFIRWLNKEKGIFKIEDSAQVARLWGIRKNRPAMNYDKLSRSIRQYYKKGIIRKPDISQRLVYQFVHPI
In short: as §1

ETV7 = target: T5, ETV7 (Homo sapiens, UniProt Q9Y603 1-341)
T5 sequence: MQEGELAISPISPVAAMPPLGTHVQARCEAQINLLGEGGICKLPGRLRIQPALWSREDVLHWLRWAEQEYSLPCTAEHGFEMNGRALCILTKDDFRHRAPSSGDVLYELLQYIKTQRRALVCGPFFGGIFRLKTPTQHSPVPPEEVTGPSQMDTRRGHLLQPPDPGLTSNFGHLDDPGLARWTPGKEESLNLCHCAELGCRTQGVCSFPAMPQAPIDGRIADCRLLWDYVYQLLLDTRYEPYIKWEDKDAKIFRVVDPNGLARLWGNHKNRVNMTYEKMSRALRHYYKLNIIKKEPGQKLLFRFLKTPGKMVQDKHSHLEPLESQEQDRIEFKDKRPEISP
In short: as §1

ELF5 = target: T6, ELF5 (Homo sapiens, UniProt Q9UKW6-2 1-255)
T6 sequence: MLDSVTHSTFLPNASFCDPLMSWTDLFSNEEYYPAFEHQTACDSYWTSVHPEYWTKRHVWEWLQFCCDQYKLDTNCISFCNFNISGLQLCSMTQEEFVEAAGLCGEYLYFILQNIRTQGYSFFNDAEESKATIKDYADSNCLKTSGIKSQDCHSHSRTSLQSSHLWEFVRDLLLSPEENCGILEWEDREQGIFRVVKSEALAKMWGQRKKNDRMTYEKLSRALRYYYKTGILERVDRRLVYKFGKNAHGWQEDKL
In short: as §1

ETV3 = target: T7, ETV3 (Homo sapiens, UniProt P41162-2 1-143)
T7 sequence: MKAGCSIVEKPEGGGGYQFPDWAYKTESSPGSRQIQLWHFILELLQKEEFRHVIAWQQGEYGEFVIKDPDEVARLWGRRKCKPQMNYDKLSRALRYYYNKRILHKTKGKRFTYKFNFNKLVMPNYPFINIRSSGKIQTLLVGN
In short: as §1

ETV6 = ETV6 (Homo sapiens, UniProt P41212 1-452)
ETV6, sequence (P41212 whole entry): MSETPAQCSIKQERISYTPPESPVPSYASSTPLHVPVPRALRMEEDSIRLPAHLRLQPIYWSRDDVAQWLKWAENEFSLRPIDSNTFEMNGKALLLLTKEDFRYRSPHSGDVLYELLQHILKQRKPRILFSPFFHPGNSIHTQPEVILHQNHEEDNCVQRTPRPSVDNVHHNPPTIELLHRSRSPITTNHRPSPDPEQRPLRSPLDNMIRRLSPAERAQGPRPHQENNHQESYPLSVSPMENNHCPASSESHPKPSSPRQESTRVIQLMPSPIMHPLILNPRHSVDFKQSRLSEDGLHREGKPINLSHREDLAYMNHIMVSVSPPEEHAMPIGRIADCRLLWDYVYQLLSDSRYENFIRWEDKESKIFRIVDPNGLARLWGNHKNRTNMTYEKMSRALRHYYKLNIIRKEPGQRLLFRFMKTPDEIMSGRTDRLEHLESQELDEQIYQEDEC
In short: as §1

In the case of CCTGCT, the binding signal (ERF) was 1.53 fold enrichment (6-mer frequency, TF over GST control), the binding signal (ETV3L) was 1.65 fold enrichment (6-mer frequency, TF over GST control) and the binding signal (ETS2) was 1.62 fold enrichment (6-mer frequency, TF over GST control). For the same sequence, the binding signal (SPDEF) was 1.82 fold enrichment (6-mer frequency, TF over GST control), the binding signal (ETV7) was 1.65 fold enrichment (6-mer frequency, TF over GST control) and the binding signal (ELF5) was 1.84 fold enrichment (6-mer frequency, TF over GST control). The binding signal (ETV3) was 1.67 fold enrichment (6-mer frequency, TF over GST control) and the binding signal (ETV6) was 1.68 fold enrichment (6-mer frequency, TF over GST control).

For CTAAGT, the binding signal (ERF) was 1.13 fold enrichment (6-mer frequency, TF over GST control), the binding signal (ETV3L) was 1.33 fold enrichment (6-mer frequency, TF over GST control) and the binding signal (ETS2) was 1.23 fold enrichment (6-mer frequency, TF over GST control). The binding signal (SPDEF) was 1.3 fold enrichment (6-mer frequency, TF over GST control), the binding signal (ETV7) was 1.29 fold enrichment (6-mer frequency, TF over GST control) and the binding signal (ELF5) was 1.17 fold enrichment (6-mer frequency, TF over GST control). The binding signal (ETV3) was 1.21 fold enrichment (6-mer frequency, TF over GST control) and the binding signal (ETV6) was 1.27 fold enrichment (6-mer frequency, TF over GST control).

With TACTTC the binding signal (ERF) was 3.18 fold enrichment (6-mer frequency, TF over GST control), the binding signal (ETV3L) was 3.22 fold enrichment (6-mer frequency, TF over GST control) and the binding signal (ETS2) was 3.64 fold enrichment (6-mer frequency, TF over GST control). For the same sequence, the binding signal (SPDEF) was 4.31 fold enrichment (6-mer frequency, TF over GST control), the binding signal (ETV7) was 3.62 fold enrichment (6-mer frequency, TF over GST control) and the binding signal (ELF5) was 4.77 fold enrichment (6-mer frequency, TF over GST control). For the same sequence, the binding signal (ETV3) was 3.67 fold enrichment (6-mer frequency, TF over GST control) and the binding signal (ETV6) was 4.67 fold enrichment (6-mer frequency, TF over GST control).

TCCGAC was tested, and the binding signal (ERF) was 1.57 fold enrichment (6-mer frequency, TF over GST control), the binding signal (ETV3L) was 1.47 fold enrichment (6-mer frequency, TF over GST control) and the binding signal (ETS2) was 1.48 fold enrichment (6-mer frequency, TF over GST control). The binding signal (SPDEF) was 1.43 fold enrichment (6-mer frequency, TF over GST control), the binding signal (ETV7) was 1.43 fold enrichment (6-mer frequency, TF over GST control) and the binding signal (ELF5) was 1.61 fold enrichment (6-mer frequency, TF over GST control). For the same sequence, the binding signal (ETV3) was 1.43 fold enrichment (6-mer frequency, TF over GST control) and the binding signal (ETV6) was 1.55 fold enrichment (6-mer frequency, TF over GST control).

For CAAAAC, the binding signal (ERF) was 1.28 fold enrichment (6-mer frequency, TF over GST control), the binding signal (ETV3L) was 1.27 fold enrichment (6-mer frequency, TF over GST control) and the binding signal (ETS2) was 1.27 fold enrichment (6-mer frequency, TF over GST control). The binding signal (SPDEF) was 1.23 fold enrichment (6-mer frequency, TF over GST control), the binding signal (ETV7) was 1.23 fold enrichment (6-mer frequency, TF over GST control) and the binding signal (ELF5) was 1.25 fold enrichment (6-mer frequency, TF over GST control). For the same sequence, the binding signal (ETV3) was 1.18 fold enrichment (6-mer frequency, TF over GST control) and the binding signal (ETV6) was 1.33 fold enrichment (6-mer frequency, TF over GST control).

In the case of TTTATG, the binding signal (ERF) was 1.31 fold enrichment (6-mer frequency, TF over GST control), the binding signal (ETV3L) was 1.36 fold enrichment (6-mer frequency, TF over GST control) and the binding signal (ETS2) was 1.32 fold enrichment (6-mer frequency, TF over GST control). For the same sequence, the binding signal (SPDEF) was 1.29 fold enrichment (6-mer frequency, TF over GST control), the binding signal (ETV7) was 1.32 fold enrichment (6-mer frequency, TF over GST control) and the binding signal (ELF5) was 1.29 fold enrichment (6-mer frequency, TF over GST control). The binding signal (ETV3) was 1.36 fold enrichment (6-mer frequency, TF over GST control) and the binding signal (ETV6) was 1.33 fold enrichment (6-mer frequency, TF over GST control).

With TTCTTT the binding signal (ERF) was 1.08 fold enrichment (6-mer frequency, TF over GST control), the binding signal (ETV3L) was 1.27 fold enrichment (6-mer frequency, TF over GST control) and the binding signal (ETS2) was 1.32 fold enrichment (6-mer frequency, TF over GST control). The binding signal (SPDEF) was 1.08 fold enrichment (6-mer frequency, TF over GST control), the binding signal (ETV7) was 1.24 fold enrichment (6-mer frequency, TF over GST control) and the binding signal (ELF5) was 1.13 fold enrichment (6-mer frequency, TF over GST control). For the same sequence, the binding signal (ETV3) was 1.2 fold enrichment (6-mer frequency, TF over GST control) and the binding signal (ETV6) was 1.14 fold enrichment (6-mer frequency, TF over GST control).

With CGATGG the binding signal (ERF) was 1.18 fold enrichment (6-mer frequency, TF over GST control), the binding signal (ETV3L) was 1.34 fold enrichment (6-mer frequency, TF over GST control) and the binding signal (ETS2) was 1.33 fold enrichment (6-mer frequency, TF over GST control). For the same sequence, the binding signal (SPDEF) was 1.29 fold enrichment (6-mer frequency, TF over GST control), the binding signal (ETV7) was 1.39 fold enrichment (6-mer frequency, TF over GST control) and the binding signal (ELF5) was 1.18 fold enrichment (6-mer frequency, TF over GST control). The binding signal (ETV3) was 1.24 fold enrichment (6-mer frequency, TF over GST control) and the binding signal (ETV6) was 1.33 fold enrichment (6-mer frequency, TF over GST control).
